Inconclusive results are not listed. Calls of active or inactive are those of the source. Unless noted, calls come from the whole dose curve; as a rule, active = well fitted curve in the direction sought with a large enough effect; inconclusive = small, poorly fitted or top-dose-only effect, or another doubt; inactive = no such curve, though single readings can be large; an effect the other way counts as inactive or inconclusive.
Tests used:
[1] = target: Arylsulfatase A (Homo sapiens) (UniProt P15289); test: qHTS screen for enhancers of Arylsulfatase A (ASA1): LOPAC Validation Assay (AID 720538); settings: ASA enzyme activity, LOPAC qHTS enhancer assay; series mostly up to 57.5 µM; note: potency is the fitted concentration of half-maximal effect
Procedure, shortened: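 Cell-based enhancement test: residual ASA activity in SV40-transformed I179S patient fibroblasts is measured by pNCS turnover (0.5mM final, 14h, room temperature) following 48h compound incubation; higher fluorescence indicates activation.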

[2] = qHTS for compounds that reverse cellular toxicity of Amyloid beta (A-beta) peptide in yeast: LOPAC Validation Assay (AID 720559); settings: yeast expressing A-beta; series mostly up to 46.1 µM;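 note: plate controls were DMSO for no effect and equimolar ferric chloride plus clioquinol rescue for full effect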
Procedure, shortened: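 Here, A-beta-toxic yeast grow with test compounds at 30 C for 48 hr before optical density at 600 nm is recorded; data are normalized against DMSO and the FeCl3-clioquinol control.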

[3] = qHTS for Activators of Parkin Expression: LOPAC Validation Assay (NLuc Reporter) (AID 720572;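 note: 0% = DMSO and 100% = positive control compound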); settings: Parkin promoter NanoLuc reporter cells, luminescence; series mostly up to 46.1 µM
Procedure, shortened: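 Cells harboring the Parkin-promoter coincidence reporter were treated for 24 h at seven concentrations. NLuc output was measured sequentially after the FLuc channel and scaled between DMSO and positive control values.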

[4] = qHTS assay for small molecule activators of the nuclear factor-kappa B (NF-kB) signaling pathway (AID 651749; active = well fitted activation curve with a large enough effect in the signal ratio; the % refers to the signal ratio; note: % of control where 0% means no effect); settings: NF-kB-bla ME-180 cells, beta-lactamase FRET ratio, 16 h; active compounds read high
Procedure, shortened: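 Human ME-180 cervical cells with an NF-kB-bla construct; compounds added via 23 nL pin transfer, DMSO as vehicle; incubation 16 hr. Reporter activity measured by FRET disruption.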

[5] = qHTS assay for environmental chemicals that activate the Aryl hydrocarbon Receptor (AhR) signaling pathway (AID 651777); settings: 1A2-DRE human hepatoma cells, luciferase, 24 h; active compounds read high; note: % of control where 0% means no effect; nearly all actives have a fitted effect of over 15% in size
Procedure, shortened: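 1A2-DRE human hepatoma reporter line; 1,200 cells/well; cmpd or DMSO 24 h, 37 C/5% CO2; One-Glo 30 min RT; luciferase lum.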

[6] = target: Peroxisome proliferator-activated receptor alpha (Homo sapiens) (UniProt Q07869); test: qHTS assay for small molecule agonists of the peroxisome proliferator-activated receptor alpha (PPARalpha) signaling pathway (AID 651778); settings: PathHunter PPARalpha complementation, chemiluminescence, 6 h; max response: active compounds read high; note: potency is the fitted concentration of half-maximal effect; for max response: % of control where 0% means no effect
Procedure, shortened: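 Cells plated at 2,000/well and held overnight at 37 C, 5% CO2, then compound added by pin tool for 6 hr; after PathHunter detection reagent and 60 min at room temperature, chemiluminescence from enzyme complementation was read.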

[7] = qHTS assay for small molecule agonists of the antioxidant response element (ARE) signaling pathway measured by Nrf2-dependant transcriptional activity (AID 720636; active = well fitted curve in the direction sought with a large enough effect in the repeat runs; an effect the other way counts as inactive or inconclusive;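 note: HepG2 cells with an ARE-driven luciferase reporter; % of control where 0% means no effect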); settings: ARE-luc HepG2, Nrf2 luciferase reporter, 16 h; series mostly up to 92.4 µM
Procedure, shortened: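 Cells: ARE-luc HepG2 with Nrf2-responsive luciferase. Medium contained 1% dialyzed FBS. Compound exposure lasted 16 hr at 37 C and 5% CO2, followed by ONE-Glo luciferase detection.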

[8] = qHTS assay for small molecule agonists of the antioxidant response element (ARE) signaling pathway measured by Nrf2-dependant transcriptional activity - cell viability counter screen (AID 720653; active = well fitted curve in the direction sought with a large enough effect in the repeat runs; an effect the other way counts as inactive or inconclusive; note: % is set by controls: 0 for no effect and ±100 for the full control effect); settings: ARE-bla HepG2 viability, CellTiter-Glo ATP luminescence, 16 h; active compounds read low
Procedure, shortened: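 ARE-bla HepG2 cells (2,000/well) rested 5 hrs at 37C/5% CO2, then exposed to compounds in DMSO for 16 hrs. Viability was read in the same wells as intracellular ATP by luminescence, 30 min at room temperature after reagent addition.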

[9] = qHTS assay for small molecule agonists of the antioxidant response element (ARE) signaling pathway (AID 651741; active = well fitted activation curve with a large enough effect in the signal ratio; the % refers to the signal ratio; note: potency is the fitted concentration of half-maximal effect); settings: HepG2 ARE-bla reporter, beta-lactamase FRET ratio, 16 h; series mostly up to 96 µM
Procedure, shortened: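 Reporter: beta-lactamase under ARE, stably in HepG2. Exposure: 16 h, 37 C, compounds delivered in DMSO by pin tool after 5 h cell preincubation. Readout: FRET substrate fluorescence after 2 h at RT.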

[10] = qHTS assay for small molecule activators of the p53 signaling pathway (AID 651743; active = well fitted activation curve with a large enough effect in the signal ratio, not every such curve was filed as active; the % refers to the signal ratio; note: % of control where 0% means no effect); settings: HCT-116 p53RE-bla, beta-lactamase FRET ratio, 16 h; active compounds read high
Procedure, shortened: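 Agonist-mode quantitative HTS in HCT-116 cells carrying a p53-response-element beta-lactamase reporter; 16 h compound treatment at 37 C, then FRET substrate loading for 2 h at room temperature and fluorescence read.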

[11] = qHTS for Activators of Parkin Expression: LOPAC Validation Assay (FLuc Reporter) (AID 720573;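 note: 0% = DMSO and 100% = positive control compounds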); settings: Cell line, PRKN promoter firefly luciferase reporter; series mostly up to 46.1 µM
Procedure, shortened: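 Readout is FLuc luminescence from neuronal reporter cells (Parkin promoter, FLuc plus NLuc) after 24 h compound exposure in dose response. Values normalized to neutral DMSO and positive-control compounds.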

[12] = target: Tumor susceptibility gene 101 protein (Homo sapiens) (UniProt Q99816); test: qHTS Assay for Iinhibitors of HIV-1 Budding by Blocking the Interaction of PTAP/TSG101: Hit Validation (AID 651600); settings: PTAP peptide/TSG101 UEV interaction, biochemical assay; series mostly up to 57.5 µM; note: % is set by controls: 0 for no effect and ±100 for the full control effect; nearly all actives have a fitted effect of over 70% in size
Procedure, shortened: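 Measuring PTAP–Tsg101 interaction by FP: protein at 10 uM and fluorescent peptide at 50 nM (final), buffer 10 mM HEPES pH 7.5 with 0.15 M NaCl, 3 mM EDTA, 0.1 mM TCEP, 0.01% Tween 20; 20 min incubation, r.t.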

Arylsulfatase A (Homo sapiens), sequence (P15289 whole entry, looked up): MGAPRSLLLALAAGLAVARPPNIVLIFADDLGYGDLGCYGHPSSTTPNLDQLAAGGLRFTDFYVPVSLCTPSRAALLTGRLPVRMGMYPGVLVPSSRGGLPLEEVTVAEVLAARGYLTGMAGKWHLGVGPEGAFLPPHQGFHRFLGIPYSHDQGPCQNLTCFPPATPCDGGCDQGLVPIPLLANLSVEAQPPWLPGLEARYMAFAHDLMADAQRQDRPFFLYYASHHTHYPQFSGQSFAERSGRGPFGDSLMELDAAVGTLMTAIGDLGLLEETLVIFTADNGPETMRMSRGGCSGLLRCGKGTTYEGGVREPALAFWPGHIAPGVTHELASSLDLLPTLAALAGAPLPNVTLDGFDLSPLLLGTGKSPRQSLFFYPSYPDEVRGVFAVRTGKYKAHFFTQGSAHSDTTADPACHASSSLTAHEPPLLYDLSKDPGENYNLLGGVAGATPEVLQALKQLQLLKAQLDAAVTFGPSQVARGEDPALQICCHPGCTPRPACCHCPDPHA
Peroxisome proliferator-activated receptor alpha (Homo sapiens), sequence (Q07869 whole entry, looked up): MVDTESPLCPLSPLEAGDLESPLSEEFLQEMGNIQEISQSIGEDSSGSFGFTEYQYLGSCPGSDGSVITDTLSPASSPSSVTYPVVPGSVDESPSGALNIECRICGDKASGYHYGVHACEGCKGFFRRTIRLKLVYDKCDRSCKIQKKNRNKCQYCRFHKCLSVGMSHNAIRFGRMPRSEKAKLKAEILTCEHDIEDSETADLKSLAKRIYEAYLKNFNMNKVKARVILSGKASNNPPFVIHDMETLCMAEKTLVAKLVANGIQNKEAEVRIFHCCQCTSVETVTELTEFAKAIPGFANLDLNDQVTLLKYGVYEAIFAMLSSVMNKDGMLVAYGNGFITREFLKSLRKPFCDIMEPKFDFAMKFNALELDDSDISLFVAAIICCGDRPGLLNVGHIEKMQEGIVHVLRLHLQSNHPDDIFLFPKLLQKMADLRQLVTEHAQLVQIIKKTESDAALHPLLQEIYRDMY
Tumor susceptibility gene 101 protein (Homo sapiens), sequence (Q99816 whole entry, looked up): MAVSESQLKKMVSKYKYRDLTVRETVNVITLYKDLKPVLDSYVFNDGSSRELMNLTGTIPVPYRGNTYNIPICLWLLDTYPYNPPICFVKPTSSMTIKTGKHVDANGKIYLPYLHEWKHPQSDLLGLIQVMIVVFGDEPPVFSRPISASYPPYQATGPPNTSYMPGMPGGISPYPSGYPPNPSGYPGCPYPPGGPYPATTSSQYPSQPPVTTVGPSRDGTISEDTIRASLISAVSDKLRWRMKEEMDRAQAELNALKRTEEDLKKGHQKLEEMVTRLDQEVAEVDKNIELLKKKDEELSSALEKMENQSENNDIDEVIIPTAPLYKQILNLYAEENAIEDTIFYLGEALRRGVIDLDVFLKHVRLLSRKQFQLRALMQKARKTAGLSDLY

COc1ccc(CCN(C)CCc2ccc(OC)c(OC)c2)cc1OC
inactive: Potency [1] | outcome [2] | Potency [3]

N[C@@H](Cc1ccc(O)c(I)c1)C(=O)O
inactive: Potency [1] | outcome [2] | Potency [3]

N#CC(C#N)=C(N)/C(C#N)=C/c1ccc(O)cc1
inactive: Potency [1] | outcome [2]

CCCc1c(-c2ccc(O)cc2)nn(-c2ccc(O)cc2)c1-c1ccc(O)cc1
inactive: activation [4] -3.76% | activation [5] -1.12% | max response [6] -1.98% | Potency [1] | outcome [2] | outcome [7] | max response [8] -5.61%

COCc1nc2c([nH]1)c(=O)n(C)c(=O)n2CC(C)C
inactive: Potency [1] | outcome [2] | Potency [3]

CC1C(=O)N(C)C(=O)c2nc[nH]c21 (stereo not drawn)
inactive: Potency [1] | outcome [2] | Potency [3]

CCCc1c(OCCCOc2ccc(OCC(=O)O)cc2)ccc(C(C)=O)c1O
inactive: activation [10] 16.9% | activation [4] -3.53% | activation [5] 0.459% | Potency [1] | outcome [2] | Potency [3] | Potency [11] | outcome [7] | max response [8] 7.96%
active: Potency [9] 54.5 µM | Potency [6] 11.2 µM

COc1cc2c(CCNC(C)=O)c[nH]c2cc1O
inactive: outcome [2] | Potency [3]
active: Potency [1] 37.9 µM

Oc1cc2c(cc1O)C(c1ccccc1)CNCC2 (stereo not drawn)
inactive: Potency [1] | outcome [2] | Potency [3]

N=C(N)c1ccc(OCCCCCOc2ccc(C(=N)N)cc2)cc1 (tested in a mixture with another compound)
inactive: Potency [1] | outcome [2]

C/C(=C\c1ccc(C(=O)O)cc1)c1ccc2c(c1)C(C)(C)CCC2(C)C
inactive: activation [5] 0.324% | Potency [1] | outcome [2] | Potency [3] | Potency [11] | outcome [7] | max response [8] -1.94%
active: Potency [9] 27.3 µM

Nc1nc2c(nc(Br)n2C2OC3COP(=O)(O)O[C@@H]3C2O)c(=O)[nH]1 (stereo partly drawn)
inactive: Potency [1] | outcome [2] | Potency [3]

N[C@H]1CONC1=O
inactive: Potency [1]

N#Cc1cc2nc(O)c(O)nc2cc1[N+](=O)[O-]
inactive: Potency [1] | outcome [2] | Potency [3]

N=S(=O)(O)Cc1noc2ccccc12
inactive: Potency [1] | outcome [2] | Potency [3]

CN1CCCC1CCOC(C)(c1ccccc1)c1ccc(Cl)cc1 (stereo not drawn)
inactive: outcome [12] | Potency [1] | outcome [2] | Potency [3] | Potency [11]

N[C@@H](CS(=O)O)C(=O)O
inactive: Potency [1] | outcome [2] | Potency [3]

CC1CNCCN1S(=O)(=O)c1cccc2cnccc12 (stereo not drawn)
inactive: Potency [1] | outcome [2]

— PubChem BioAssay (NCATS)
